Reference: PubChem BioAssay (Tox21)
Results filed as inconclusive are left out. A call without a number means that no potency is given here. Values without a mark were called inactive. The source made the active and inactive calls. Unless noted, the call rests on the fitted dose curve; in most records, active means well fitted curve in the direction sought with a large enough effect in the repeat runs; inconclusive means weak or mixed curves; inactive means no such curve, though single readings can be large; an effect the other way counts as inactive or inconclusive.

Tests used:
[1] = qHTS assay to identify small molecule antagonists of the thyroid receptor (TR) signaling pathway - cell viability counter screen (AID 743064); further: nearly all actives have a fitted effect of over 50% in size
In short: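 Fluorescence from CellTiter-Fluor, added after 23.5 h exposure at 37 °C, reported viability of GH3.TRE-Luc cells co-treated with compound and 1 nM T3. Measured in the same wells as the luciferase TR readout.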

[2] = qHTS assay to identify small molecule antagonists of the thyroid receptor (TR) signaling pathway (AID 743065); further: nearly all actives have a fitted effect of over 55% in size
In short: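 GH3.TRE-Luc rat pituitary cells (two TREs driving luciferase) were dosed with compound, then stimulated with 1 nM T3 (final) for 23.5 h at 37 C. ONE-Glo luminescence was the read-out, with CellTiter-Fluor fluorescence as the cytotoxicity counter-screen.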

[3] = test system: thyroid hormone receptor (rat, GH3 cells); test: qHTS assay to identify small molecule agonists of the thyroid receptor (TR) signaling pathway (AID 743066; calls by dose curve)
[4] = biological target: Estrogen receptor (Homo sapiens) (UniProt P03372); test: qHTS assay to identify small molecule antagonists of the estrogen receptor alpha (ER-alpha) signaling pathway (AID 743069; active means well fitted curve in the direction sought with a large enough effect in the signal ratio in the repeat runs, not every such curve was filed as active; the % refers to the signal ratio)
Sequence of Estrogen receptor (Homo sapiens) (P03372 whole entry, looked up): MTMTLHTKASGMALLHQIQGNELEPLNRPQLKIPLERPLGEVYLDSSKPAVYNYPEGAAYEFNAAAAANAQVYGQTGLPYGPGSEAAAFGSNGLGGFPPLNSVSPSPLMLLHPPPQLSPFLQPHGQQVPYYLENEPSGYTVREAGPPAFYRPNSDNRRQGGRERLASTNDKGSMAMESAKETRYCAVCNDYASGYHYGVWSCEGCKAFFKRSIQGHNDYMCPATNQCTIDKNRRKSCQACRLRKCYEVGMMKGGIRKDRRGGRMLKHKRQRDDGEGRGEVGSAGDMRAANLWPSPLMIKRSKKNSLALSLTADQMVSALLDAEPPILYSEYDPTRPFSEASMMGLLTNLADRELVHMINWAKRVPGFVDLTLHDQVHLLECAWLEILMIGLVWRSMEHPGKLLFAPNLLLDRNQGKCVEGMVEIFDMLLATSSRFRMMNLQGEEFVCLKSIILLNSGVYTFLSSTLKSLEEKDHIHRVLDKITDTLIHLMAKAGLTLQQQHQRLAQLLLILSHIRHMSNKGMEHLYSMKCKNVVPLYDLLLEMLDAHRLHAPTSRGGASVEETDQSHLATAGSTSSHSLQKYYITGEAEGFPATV
In short: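 Reporter cells (ER-alpha-bla, HEK293 background) are conditioned overnight in stripped-serum medium (2% charcoal-stripped FBS). Compound and 17beta-estradiol exposure runs 18 hr at 37C, 5% CO2.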

[5] = qHTS assay to identify small molecule antagonists of the estrogen receptor alpha (ER-alpha) signaling pathway - cell viability counter screen (AID 743074; calls by dose curve;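 further: HEK293 cells carrying ER-alpha-UAS-bla reporter stimulated with 17beta-estradiol; nearly all actives have a fitted effect of over 45% in size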)
[6] = biological target: Estrogen receptor (Homo sapiens) (UniProt P03372); test: qHTS assay to identify small molecule agonists of the estrogen receptor alpha (ER-alpha) signaling pathway (AID 743075; calls by dose curve;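 further: HEK293 GripTite cells with ER-alpha and UAS-driven beta-lactamase reporter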)
[7] = biological target: Estrogen receptor (Homo sapiens) (UniProt P03372); test: qHTS assay to identify small molecule agonists of the estrogen receptor alpha (ER-alpha) signaling pathway using the BG1 cell line (AID 743079); conditions: BG1Luc4E2 cells, ERE-luciferase agonist, 22 h; activation: at 70.3 µM (top of the series); further: nearly all actives have a fitted effect of over 20% in size; further: potency means the concentration at half of the fitted maximal effect
[8] = biological target: Aromatase (Homo sapiens) (UniProt P11511); test: qHTS assay to identify aromatase inhibitors (AID 743083); further: nearly all actives have a fitted effect of over 55% in size
Sequence of Aromatase (Homo sapiens) (P11511 whole entry, looked up): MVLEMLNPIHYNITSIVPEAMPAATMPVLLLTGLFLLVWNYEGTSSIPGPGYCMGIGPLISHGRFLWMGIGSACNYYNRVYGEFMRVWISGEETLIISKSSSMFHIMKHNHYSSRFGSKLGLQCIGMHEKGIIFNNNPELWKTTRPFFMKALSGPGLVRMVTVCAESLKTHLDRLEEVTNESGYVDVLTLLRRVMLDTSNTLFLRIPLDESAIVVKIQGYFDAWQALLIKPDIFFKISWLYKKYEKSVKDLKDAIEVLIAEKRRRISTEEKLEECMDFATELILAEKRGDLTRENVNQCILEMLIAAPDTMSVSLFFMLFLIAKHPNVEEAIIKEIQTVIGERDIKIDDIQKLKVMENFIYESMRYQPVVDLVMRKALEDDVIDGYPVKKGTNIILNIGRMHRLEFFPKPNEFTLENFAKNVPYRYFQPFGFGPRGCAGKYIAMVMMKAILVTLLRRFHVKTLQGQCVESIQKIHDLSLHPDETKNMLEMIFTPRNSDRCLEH

[9] = qHTS assay to identify aromatase inhibitors - cell viability counter screen (AID 743084);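 further: cells stimulated with testosterone during compound exposure; nearly all actives have a fitted effect of over 55% in size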
[10] = biological target: Aryl hydrocarbon receptor (Homo sapiens) (UniProt P35869); test: qHTS assay to identify small molecule that activate the aryl hydrocarbon receptor (AhR) signaling pathway (AID 743085); further: nearly all actives have a fitted effect of over 15% in size; further: potency means the concentration at half of the fitted maximal effect;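 on activation: HG2L7.5c1 human HepG2 liver cells with stably integrated DRE-driven firefly reporter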
Sequence of Aryl hydrocarbon receptor (Homo sapiens) (P35869 whole entry, looked up): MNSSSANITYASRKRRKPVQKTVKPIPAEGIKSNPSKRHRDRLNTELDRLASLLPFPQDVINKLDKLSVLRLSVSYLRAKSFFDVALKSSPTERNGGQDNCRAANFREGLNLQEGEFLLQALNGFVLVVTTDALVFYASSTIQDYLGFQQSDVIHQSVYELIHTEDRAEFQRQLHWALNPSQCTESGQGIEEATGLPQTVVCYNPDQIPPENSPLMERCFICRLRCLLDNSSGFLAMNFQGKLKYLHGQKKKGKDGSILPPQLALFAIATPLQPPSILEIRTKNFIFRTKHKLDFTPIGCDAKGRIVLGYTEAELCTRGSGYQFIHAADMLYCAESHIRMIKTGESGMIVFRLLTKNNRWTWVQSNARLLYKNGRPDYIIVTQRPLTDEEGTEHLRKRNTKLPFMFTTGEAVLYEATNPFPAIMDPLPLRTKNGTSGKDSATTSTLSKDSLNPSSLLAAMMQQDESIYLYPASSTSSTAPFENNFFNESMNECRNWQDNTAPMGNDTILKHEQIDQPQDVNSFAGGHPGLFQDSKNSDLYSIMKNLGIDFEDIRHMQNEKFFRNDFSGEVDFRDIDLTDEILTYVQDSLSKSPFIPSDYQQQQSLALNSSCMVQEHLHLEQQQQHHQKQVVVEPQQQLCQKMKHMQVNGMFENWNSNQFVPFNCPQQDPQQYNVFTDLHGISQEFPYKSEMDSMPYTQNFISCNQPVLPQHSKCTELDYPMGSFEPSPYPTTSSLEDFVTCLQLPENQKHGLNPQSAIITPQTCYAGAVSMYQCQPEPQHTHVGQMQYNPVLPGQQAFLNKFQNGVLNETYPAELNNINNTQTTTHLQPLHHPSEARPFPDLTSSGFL
In short: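 Cell line HG2L7.5c1 (human hepatoma, 20× DRE-luc). Plated, 5 h 37C, compound/DMSO added, 24 h 37C. CellTiter-Fluor 30 min 37C → fluorescence; then ONE-Glo 30 min RT → luminescence.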

[11] = qHTS assay to identify small molecule that activate the aryl hydrocarbon receptor (AhR) signaling pathway - cell viability counter screen (AID 743086);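 further: HepG2 liver cells carrying the AhR DRE luciferase reporter; nearly all actives have a fitted effect of over 45% in size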
In short: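 HepG2-AhR-luc (HG2L7.5c1) cells, 4000/well, treated 24 h at 37 C with compound; viability measured as CellTiter-Fluor fluorescence after 30 min in the same wells as the luciferase read.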

[12] = biological target: Peroxisome proliferator-activated receptor gamma (Homo sapiens) (UniProt P37231); test: qHTS assay to identify small molecule agonists of the peroxisome proliferator-activated receptor gamma (PPARg) signaling pathway (AID 743094; active means well fitted activation curve with a large enough effect in the signal ratio in the repeat runs, not every such curve was filed as active; the % refers to the signal ratio)
Sequence of Peroxisome proliferator-activated receptor gamma (Homo sapiens) (P37231 whole entry, looked up): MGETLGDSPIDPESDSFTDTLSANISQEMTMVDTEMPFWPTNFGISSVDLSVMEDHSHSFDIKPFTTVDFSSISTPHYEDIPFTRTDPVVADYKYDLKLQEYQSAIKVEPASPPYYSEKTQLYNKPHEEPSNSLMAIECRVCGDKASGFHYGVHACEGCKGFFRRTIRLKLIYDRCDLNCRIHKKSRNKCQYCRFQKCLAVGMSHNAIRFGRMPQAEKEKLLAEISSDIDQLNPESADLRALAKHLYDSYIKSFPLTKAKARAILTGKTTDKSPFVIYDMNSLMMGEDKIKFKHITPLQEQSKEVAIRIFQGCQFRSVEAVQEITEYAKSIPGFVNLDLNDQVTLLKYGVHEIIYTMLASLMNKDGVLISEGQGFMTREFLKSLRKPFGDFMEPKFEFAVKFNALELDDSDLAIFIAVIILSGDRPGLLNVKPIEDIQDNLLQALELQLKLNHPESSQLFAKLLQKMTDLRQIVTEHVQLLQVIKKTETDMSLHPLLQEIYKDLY
In short: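 GeneBLAzer PPARg UAS-bla HEK293H cells carrying a stably integrated beta-lactamase reporter were pre-incubated 5 h at 37C, then exposed to compounds in DMSO for 17 h at 37C; LiveBLAzer B/G FRET substrate was added for 1 h at room temperature and fluorescence read.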

[13] = qHTS assay to identify small molecule phospholipidosis (PLD) inducers (AID 1259344; active means well fitted curve in the direction sought with a large enough effect; an effect the other way counts as inactive or inconclusive)
In short: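 Quantitative HTS in HepG2: compound plus LipidTOX Red dye for 24 h, paraformaldehyde fixation with Hoechst 33342, widefield high-content imaging; amiodarone as positive and DMSO as negative control.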

[14] = qHTS assay to identify small molecule antagonists of the estrogen receptor alpha (ER-alpha) signaling pathway using the BG1 cell line (AID 743080; calls by dose curve;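 further: BG1 cells stimulated with 17beta-estradiol alongside compound; nearly all actives have a fitted effect of over 25% in size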; further: potency means the concentration at half of the fitted maximal effect)
In short: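 BG1-Luc-4E2 cells (endogenous full-length ER-alpha, stable 4×ERE-luciferase) were starved 5 days in phenol-red-free medium with 10% charcoal-stripped FBS, plated 24 h, then given compound plus 17beta-estradiol for 21.5 h at 37 C; ONE-Glo luminescence read after 30 min.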

[15] = qHTS assay to identify small molecule antagonists of the estrogen receptor alpha (ER-alpha) signaling pathway using the BG1 cell line - cell viability counter screen (AID 743081);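 further: compound given together with 17beta-estradiol as the ER stimulus; nearly all actives have a fitted effect of over 45% in size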
[16] = biological target: Nuclear receptor subfamily 1 group I member 2 (Homo sapiens) (UniProt O75469); test: CYP3A4 induction through human pregnane X receptor (PXR) by small molecules, qHTS assay (AID 1346984); further: nearly all actives have a fitted effect of over 40% in size; further: potency means the concentration at half of the fitted maximal effect
In short: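 DPX-2 cells (HepG2 co-transfected with PXR and CYP3A4 promoter-luciferase) treated with compounds 24 h at 37C; luciferin-IPA CYP3A4 substrate 3uM final added for 3 h, then One-Glo; luminescence read. qHTS format.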

[17] = biological target: Nuclear receptor subfamily 1 group I member 2 (Homo sapiens) (UniProt O75469); test: Human pregnane X receptor (PXR) activation by small molecules, qHTS assay (AID 1346985); further: potency means the concentration at half of the fitted maximal effect; nearly all actives have a fitted effect of over 40% in size
In short: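 DPX-2 cells (HepG2 co-transfected with a PXR response element and a CYP3A4-promoter luciferase construct) were seeded at 2,000 per well, rested 5 hr at 37C, then exposed to DMSO-dissolved compounds for 24 hr. Activation was read as luciferase luminescence.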

Row | Compound | Potency [1] | Potency [2] | Potency [3] | Potency [4] | Potency [5] | Potency [6] | Potency [7] | Potency [8] | Potency [9] | Potency [10] | Potency [11] | Potency [12] | PLD induction [13] | Potency [14] | Potency [15] | Potency [13] | Potency [16] | Potency [17]
1 | NCCCNCCCCNC(=O)C(O)NC(=O)CCCCCCN=C(N)N (centres undefined) | inactive | inactive | inactive | inactive | inactive | inactive | inactive | inactive | inactive | inactive | inactive | inactive | -1.69% [at 7.66 µM] |  |  |  |  | 
2 | CO[C@@H]1[C@@H](O[C@@H]2O[C@H](C)[C@@H](O[C@H]3C[C@@](C)(O)[C@@H](OC(=O)CC(C)C)[C@H](C)O3)[C@H](N(C)C)[C@H]2O)[C@@H](CC=O)C[C@@H](C)[C@@H](O)/C=C/C=C/C[C@@H](C)OC(=O)C[C@H]1O | inactive | inactive | inactive | inactive | inactive | inactive | 13.3 µM (active) | inactive | inactive | inactive |  | inactive |  | inactive | inactive | inactive |  | 
3 | C[C@@H]1C/C=C/C=C/C=C/C=C/[C@H](O[C@@H]2O[C@H](C)[C@@H](O)[C@H](N)[C@@H]2O)C[C@@H]2O[C@](O)(C[C@@H](O)C[C@H]3O[C@@H]3/C=C/C(=O)O1)C[C@H](O)[C@H]2C(=O)O | inactive | inactive | inactive | inactive | inactive | inactive | inactive | inactive | inactive | inactive | inactive | inactive |  | inactive | inactive | inactive |  | 
4 | C#CCOc1ccc2c(C)cc(=O)oc2c1 |  | inactive | inactive |  | inactive | inactive | inactive | inactive | inactive |  | inactive | inactive |  | inactive | inactive | inactive | inactive | 
5 | CC(C)CN(C[C@@H](O)[C@H](Cc1ccccc1)NC(=O)O[C@H]1CO[C@H]2OCC[C@H]21)S(=O)(=O)c1ccc(N)cc1 | inactive | inactive | inactive | inactive | inactive | inactive | inactive | inactive | inactive | inactive | inactive |  |  | inactive | inactive | inactive |  | 
6 | CC(C)CN(C[C@@H](O)[C@H](Cc1ccccc1)NC(=O)O[C@@H]1CCOC1)S(=O)(=O)c1ccc(N)cc1 |  |  |  | inactive | inactive | inactive |  | inactive | inactive | inactive | inactive | inactive |  |  | inactive | inactive | inactive | 2.82 µM (active)
7 | OC(CN1CCCCC1)c1cc(-c2ccccc2)on1 (centres undefined) | inactive | inactive | inactive | inactive | inactive | inactive | 23.7 µM (active) | inactive | inactive |  | inactive | inactive |  |  | inactive | inactive |  | 
8 | O=P(O)(O)OC(Cn1cncn1)(Cn1cncn1)c1ccc(F)cc1F | inactive | inactive | inactive | inactive | inactive | inactive | inactive | inactive | inactive | inactive | inactive | inactive |  |  |  | inactive |  | 
9 | O=C(O)c1cccc(/C=C2/C[C@@H]3[C@@H](/C=C/[C@@H](O)C4CCCCC4)[C@H](O)C[C@@H]3O2)c1 | inactive | inactive | inactive | inactive | inactive | inactive | inactive | inactive | inactive | inactive | inactive |  |  | inactive | inactive | inactive |  | 
10 | Cc1cccc(C)c1Nc1ncccc1C(=O)O | inactive |  | inactive |  | inactive | inactive |  | inactive | inactive | 29.8 µM (active) |  | inactive |  |  | inactive | inactive | inactive | 
11 | CCC(=O)NS(=O)(=O)c1ccc(-c2c(-c3ccccc3)noc2C)cc1 | inactive | inactive | inactive | inactive | inactive | inactive | inactive | inactive | inactive | inactive | inactive |  |  | inactive |  | inactive |  | 
12 | O=S(O)CNc1ccc(S(=O)(=O)c2ccc(NCS(=O)O)cc2)cc1 | inactive | inactive | inactive | inactive | inactive | inactive | inactive | inactive | inactive | inactive | inactive | inactive |  | inactive | inactive | inactive |  | 
13 | O=C1O[C@H]2[C@H](O)[C@@H]1OC(O)[C@H]2O (some centres undefined) | inactive | inactive | inactive | inactive | inactive | inactive | 13.3 µM (active) | inactive | inactive | inactive | inactive | inactive |  | inactive | inactive | inactive |  | 
14 | CN1C(=O)CN2CCc3ccccc3C2c2cc(Cl)ccc21 (centres undefined) |  |  |  | inactive | inactive | inactive | inactive | inactive | inactive | 4.73 µM (active) | inactive | inactive |  | 21.1 µM (active) | inactive | inactive | 3.16 µM (active) | 22.4 µM (active)
